Reference: PubChem BioAssay (NCI)
“And” between values parts separate entries of the source, which are not always exact repeats. Equal values may be shown once. The panel holds about 83,000 compounds, 20% with a hit somewhere; the sample as a whole holds those more often.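 Each cell line was grown in a 96-well plate and treated with one concentration of compound for 48 hours. Values below 10 were considered active.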 The source made the active and inactive calls. Where a SMILES comes first, the peptide text is derived from it. [ ]: non-standard residue; d: D form. ξ: configuration not given here. ξV = CC(C)C(N)C(=O)O

Tested on: MDA-MB-231 breast
Assay: NCI-60 one-dose screen, 48 h (100 = growth as untreated, 0 = no growth, -100 = all killed)
Conditions: 10 µM

Compound | growth
NNc1ccc2ccccc2c1 | 68.7% (inactive) and 90.1% (inactive)
NC1=C(Cl)C(=O)c2ccccc2C1=O | 72.1% (inactive)
Nc1ccc2cc3ccc(N)cc3nc2c1 | 97% (inactive) and 18.4% (inactive)
CO[C@H](C(=O)[C@@H](O)[C@@H](C)O)[C@@H]1Cc2cc3cc(OC4CC(OC5CC(O)C(O)C(C)O5)C(O)C(C)O4)c(C)c(O)c3c(O)c2C(=O)[C@H]1OC1CC(OC2CC(OC3CC(C)(O)C(O)C(C)O3)C(O)C(C)O2)C(O)C(C)O1 (stereo partly drawn) | 14.6% (inactive)
CCC(C)(C)c1cc(O)c(C(C)(C)CC)cc1O | 6.91% (active)
Cc1cc(NS(=O)(=O)c2ccc(N=Nc3cc(N=Nc4ccc(S(=O)(=O)Nc5cc(C)nc(C)n5)cc4)c4c(NC(=O)C(Cl)Cl)cccc4c3OC(=O)C(Cl)Cl)cc2)nc(C)n1 (tested in a mixture with another compound) | 81.8% (inactive) and 68.1% (inactive)
O=C(Nc1ccc(C(=O)O)c(O)c1)c1ccccc1 | 98.5% (inactive) and 104% (inactive)
CC(=O)Nc1cc(C)ccc1C | 112% (inactive)
CCCCCCCCCCCCCCCCCCOCC(COP(=O)([O-])OCC[N+](C)(C)C)OC (stereo not drawn) | 74.4% (inactive)
CCCC1CCC(=C2C(=O)CCC2=O)O1 (stereo not drawn) | 102% (inactive) and 101% (inactive)
COC(=O)C1C(O)C(C)C(O)C(C)C=C(C)C2=C3C(=C(C)C(=O)c4c(O)c(c(C)c(OC(C)=O)c43)NC(=O)C(C)=C/C=C\C(C)C(O)C(C)C1O)OCO2 (stereo not drawn) | 105% (inactive)
CCCCCCCCCCSC(=N)N | 13% (inactive)
CS(=O)(=O)OC1CC(n2ccc(=O)[nH]c2=O)OC1COC(c1ccccc1)(c1ccccc1)c1ccccc1 (stereo not drawn) | 106% (inactive)
Clc1cc(Cl)c(Cl)nn1 | 105% (inactive)
OCC(O)C(O)C(O)C(/C=N/Nc1ccccc1)=N/Nc1ccccc1 (stereo not drawn) | 79.7% (inactive)
CSC1SCC2C(=O)N(C)C(C(C)C)C(=O)OCC(NC(=O)c3cnc4ccccc4n3)C(=O)NC(C)C(=O)N(C)C1C(=O)N(C)C(C(C)C)C(=O)OCC(NC(=O)c1cnc3ccccc3n1)C(=O)NC(C)C(=O)N2C (stereo not drawn) | -8.05% (active)
COc1cccc2c1C(=O)c1c(O)c3c(c(O)c1C2=O)C[C@@](O)(C(C)=O)C[C@@H]3OC1CC(N)C(O)C(C)O1 (stereo partly drawn) | -17.9% (active)
CCCCCCCCCCCC[N+](C)(C)Cc1ccccc1 | 25.3% (inactive)
CC(=O)OCC(OC(C)=O)C(OC(C)=O)C(OC(C)=O)C(OC(C)=O)C(/C=N/Nc1ccccc1)=N/Nc1ccccc1 (stereo not drawn) | 58.8% (inactive)
Clc1ccc(/C=C/c2ccccn2)c(Cl)c1 | 85.5% (inactive)
CC(C)(C)CC(C)(C)c1ccc(OCCO)cc1 | 106% (inactive)
COc1cccc2c1C(=O)c1c(O)c3c(c(O)c1C2=O)C[C@@](O)(C(=O)CO)C[C@@H]3OC1CC(N)C(O)C(C)O1 (stereo partly drawn) | 3.79% (active)
CCCCCCCCCCCCSC(=NC)NC | -28.3% (active) and 40.4% (inactive)
O=C1NC(=O)c2cc([N+](=O)[O-])ccc21 | 107% (inactive)
O=C(/C=C/c1ccccn1)c1ccccc1 | 90.2% (inactive)
O=c1ccn(C2CC(O)C(COC(c3ccccc3)(c3ccccc3)c3ccccc3)O2)c(=O)[nH]1 (stereo not drawn) | 73.5% (inactive)
CC(C)C(NC(=O)CN)C(=O)O (stereo not drawn) (H-Gly-[ξV]-OH) | 106% (inactive)
CCN(CC)c1ccc(NC(C(=O)c2ccccc2)c2ccccc2)cc1 (stereo not drawn) | -34.1% (active)
